Inconclusive results are not listed. Where a call stands in place of a potency, no number is given. Activity calls are given as the source filed them. Calls come from the whole dose curve; as a rule, active = well fitted curve in the direction sought with a large enough effect in the repeat runs; inconclusive = weak or mixed curves; inactive = no such curve, though single readings can be large; an effect the other way counts as inactive or inconclusive.
What follows are molecules tested against Voltage-gated inwardly rectifying potassium channel KCNH2 (Homo sapiens) (UniProt Q12809) (assay: Human Ether-a-go-go-Related Gene (hERG) channel small molecule antagonists: fluorescence cell-based qHTS assay (AID 1671200)). Conditions: hERG-U2OS cells, FluxOR thallium flux fluorescence; series mostly up to 76.8 µM.
Summary of the method: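 Read-out: thallium influx as a surrogate for potassium, tracked as fluorescence (480 nm ex/540 nm em) every second for 2 min after Stimulus Buffer addition in dye-loaded hERG-U2OS cells.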
Note: nearly all actives have a fitted effect of over 50% in size.
Potency is the fitted concentration of half-maximal effect.

Chain of Voltage-gated inwardly rectifying potassium channel KCNH2 (Homo sapiens) (Q12809 whole entry, looked up): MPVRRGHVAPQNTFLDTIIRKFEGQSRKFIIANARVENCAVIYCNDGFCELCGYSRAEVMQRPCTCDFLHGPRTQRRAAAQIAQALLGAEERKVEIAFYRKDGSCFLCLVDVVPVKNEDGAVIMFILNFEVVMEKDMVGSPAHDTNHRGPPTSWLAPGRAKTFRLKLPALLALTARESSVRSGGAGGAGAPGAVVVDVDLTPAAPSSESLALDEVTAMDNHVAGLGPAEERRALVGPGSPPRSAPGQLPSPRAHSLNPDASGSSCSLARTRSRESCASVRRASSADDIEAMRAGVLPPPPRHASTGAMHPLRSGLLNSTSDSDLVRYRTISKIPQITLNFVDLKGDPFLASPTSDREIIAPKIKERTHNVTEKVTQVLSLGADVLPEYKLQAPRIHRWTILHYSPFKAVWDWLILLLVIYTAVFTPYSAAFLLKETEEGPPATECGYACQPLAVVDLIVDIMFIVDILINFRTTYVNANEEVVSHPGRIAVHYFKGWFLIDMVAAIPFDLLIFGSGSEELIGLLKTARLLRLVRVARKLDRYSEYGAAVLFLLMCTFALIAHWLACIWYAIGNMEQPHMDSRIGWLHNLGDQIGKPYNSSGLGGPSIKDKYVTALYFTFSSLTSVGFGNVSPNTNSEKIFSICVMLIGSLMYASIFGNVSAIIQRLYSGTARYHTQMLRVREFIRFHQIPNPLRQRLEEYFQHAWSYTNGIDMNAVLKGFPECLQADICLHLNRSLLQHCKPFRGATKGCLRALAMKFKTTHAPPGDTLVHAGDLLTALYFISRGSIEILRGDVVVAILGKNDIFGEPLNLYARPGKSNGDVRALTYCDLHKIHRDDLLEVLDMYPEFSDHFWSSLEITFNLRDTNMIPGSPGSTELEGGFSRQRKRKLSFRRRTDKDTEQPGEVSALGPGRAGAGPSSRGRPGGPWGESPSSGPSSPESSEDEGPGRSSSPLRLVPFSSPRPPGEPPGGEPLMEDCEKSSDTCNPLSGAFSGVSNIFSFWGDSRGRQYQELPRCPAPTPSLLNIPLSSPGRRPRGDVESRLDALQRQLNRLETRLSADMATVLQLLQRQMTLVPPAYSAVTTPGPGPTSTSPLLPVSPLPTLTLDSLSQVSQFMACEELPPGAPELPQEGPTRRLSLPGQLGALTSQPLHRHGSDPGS

| SMILES | Potency |
| --- | --- |
| C=Cc1ccc(O)c(OC)c1 | inactive |
| COCCC(=O)OC | inactive |
| CC(C)(C)c1cc(CCC(=O)OCCSCCOC(=O)CCc2cc(C(C)(C)C)c(O)c(C(C)(C)C)c2)cc(C(C)(C)C)c1O | inactive |
| C[C@H]1O[C@@H](O[C@H]2CC[C@@]3(C)[C@H](CC[C@@H]4[C@@H]3C[C@@H](O)[C@]3(C)[C@@H](C5=CC(=O)OC5)CC[C@]43O)C2)C[C@H](O)[C@@H]1O[C@H]1C[C@H](O)[C@H](O[C@H]2C[C@H](O)[C@H](O[C@@H]3O[C@H](CO)[C@@H](O)[C@H](O)[C@H]3O)[C@@H](C)O2)[C@@H](C)O1 | inactive |
| c1ccc2c(c1)-c1ccc3ccc4cccc5cc-2c1c3c45 | inactive |
| CCNc1nc(NC(C)(C)C)nc(OC)n1 | inactive |
| CC1(C)[C@H](C(=O)OCc2cccc(Oc3ccccc3)c2)[C@@H]1C=C(Cl)Cl | inactive |
| C=C(C)CCO | inactive |
| CCCCCCCCCC[N+](C)(CCCCCCCCCC)CCC[Si](OC)(OC)OC | 2.45 µM (active) |
| Oc1cccc2c(O)cccc12 | inactive |
| NCc1cccc(C2CCN(C(=O)c3ccc(C#Cc4ccccc4F)o3)CC2)c1 | 11 µM (active) |

What follows are molecules tested against Cytochrome P450 3A4 (Homo sapiens) (UniProt P08684) (assay: Cytochrome P450 Family 3 Subfamily A Member 4 (CYP3A4) small molecule antagonists: luciferase reporter qHTS assay (AID 1671201)). Conditions: P450-Glo CYP3A4 enzyme, luciferin luminescence, 1 h; series mostly up to 115 µM.
Summary of the method: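 Luminescent readout (RLU) proportional to CYP3A4 activity, from luciferin generated off a proluciferin substrate. Enzyme–substrate mix plus compound 10 min at room temp, NADPH regeneration 1 h, detection reagent 20 min.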

Chain of Cytochrome P450 3A4 (Homo sapiens) (P08684 whole entry, looked up): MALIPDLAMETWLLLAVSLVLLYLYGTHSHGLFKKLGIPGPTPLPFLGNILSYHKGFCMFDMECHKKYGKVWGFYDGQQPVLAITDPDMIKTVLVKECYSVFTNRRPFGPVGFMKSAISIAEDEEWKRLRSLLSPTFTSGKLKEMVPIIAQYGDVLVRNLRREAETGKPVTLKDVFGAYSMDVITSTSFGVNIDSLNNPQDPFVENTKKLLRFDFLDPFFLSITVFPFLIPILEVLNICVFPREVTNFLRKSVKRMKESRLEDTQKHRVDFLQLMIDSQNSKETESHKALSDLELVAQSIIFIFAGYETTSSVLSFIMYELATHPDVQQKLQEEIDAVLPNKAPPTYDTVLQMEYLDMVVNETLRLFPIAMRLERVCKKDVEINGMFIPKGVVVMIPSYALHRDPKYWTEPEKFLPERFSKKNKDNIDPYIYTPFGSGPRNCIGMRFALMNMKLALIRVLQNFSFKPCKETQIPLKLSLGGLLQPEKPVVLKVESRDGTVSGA

| SMILES | Potency |
| --- | --- |
| C=Cc1ccc(O)c(OC)c1 | 20 µM (active) |
| COCCC(=O)OC | inactive |
| O=C1CCC/C=C\CCCCCCCCCC1 | 31.7 µM (active) |
| CC(C)(C)c1cc(CCC(=O)OCCSCCOC(=O)CCc2cc(C(C)(C)C)c(O)c(C(C)(C)C)c2)cc(C(C)(C)C)c1O | 4.9 µM (active) |
| C[C@H]1O[C@@H](O[C@H]2CC[C@@]3(C)[C@H](CC[C@@H]4[C@@H]3C[C@@H](O)[C@]3(C)[C@@H](C5=CC(=O)OC5)CC[C@]43O)C2)C[C@H](O)[C@@H]1O[C@H]1C[C@H](O)[C@H](O[C@H]2C[C@H](O)[C@H](O[C@@H]3O[C@H](CO)[C@@H](O)[C@H](O)[C@H]3O)[C@@H](C)O2)[C@@H](C)O1 | inactive |
| O[Si](c1ccccc1)(c1ccccc1)c1ccccc1 | inactive |
| c1ccc2c(c1)-c1ccc3ccc4cccc5cc-2c1c3c45 | inactive |
| CCNc1nc(NC(C)(C)C)nc(OC)n1 | inactive |
| CC1(C)[C@H](C(=O)OCc2cccc(Oc3ccccc3)c2)[C@@H]1C=C(Cl)Cl | inactive |
| CCOc1nc(F)cc2nc(S(=O)(=O)Nc3c(Cl)cccc3C(=O)OC)nn12 | 35.6 µM (active) |
| C=C(C)CCO | inactive |
| CCCCCCCCCC[N+](C)(CCCCCCCCCC)CCC[Si](OC)(OC)OC | 28.3 µM (active) |
| NCc1cccc(C2CCN(C(=O)c3ccc(C#Cc4ccccc4F)o3)CC2)c1 | 5.64 µM (active) |
| C=C1C(CCl)(CCl)C2(Cl)C(Cl)C(Cl)C1(Cl)C2(Cl)Cl (stereo unspecified) | 0.991 µM (active) |
| O=C1CCCCCCCCCCCCCC1 | 35.6 µM (active) |
